Usually AC50 stands for the concentration at which the activity in the assay is half-maximal.

Calls of active or inactive are those of the source. Rule for the calls: active = hit-call score of the fitted dose curve at least 0.9, where 1 is the maximum; inactive = score below 0.9.

Sequence of Tyrosine-protein kinase Fyn (Homo sapiens) (P06241 whole entry, looked up): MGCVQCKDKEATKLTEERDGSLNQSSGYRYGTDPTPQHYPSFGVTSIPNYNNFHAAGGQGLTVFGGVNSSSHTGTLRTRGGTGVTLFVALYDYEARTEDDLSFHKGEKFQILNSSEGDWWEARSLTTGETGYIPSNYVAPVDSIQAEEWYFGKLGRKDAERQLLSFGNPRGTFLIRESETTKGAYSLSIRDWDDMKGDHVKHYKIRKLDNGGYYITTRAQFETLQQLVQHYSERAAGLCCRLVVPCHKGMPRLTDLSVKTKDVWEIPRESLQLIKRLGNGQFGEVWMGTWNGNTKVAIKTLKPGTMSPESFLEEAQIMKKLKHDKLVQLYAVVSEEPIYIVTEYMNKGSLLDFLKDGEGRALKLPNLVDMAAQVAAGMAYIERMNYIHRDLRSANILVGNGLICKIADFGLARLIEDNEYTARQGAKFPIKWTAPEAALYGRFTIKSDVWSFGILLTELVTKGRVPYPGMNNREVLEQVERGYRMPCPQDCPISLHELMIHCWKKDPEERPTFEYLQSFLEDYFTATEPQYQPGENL

This experiment addresses Tyrosine-protein kinase Fyn (Homo sapiens) (UniProt P06241). Put plainly: ERF_FR_ENZ_hFYN: Eurofins (ERF) Enzymatic Radiometric [Km ATP] KinaseProfiler LeadHunter Assay for human Fyn Tyrosine Kinase. The method, then: ERF_FR_ENZ_hFYN is a biochemical, single-readout assay that uses extracted gene-proteins in a cell-free assay. Measurements were taken 1 hour after chemical dosing in a 96-well plate. See Fyn Human TK Kinase Enzymatic HTRF Assay [Km ATP], Cerep.ERF_FR_ENZ_hFYN is an assay component calculated from the ERF_FR_ENZ_hFYN assay. It is designed to measure enzyme activity using a type of enzyme reporter as detected by fluorescence intensity with HTRF technology.Data from the assay component ERF_FR_ENZ_hFYN was analyzed at the assay endpoint, ERF_FR_ENZ_hFYN, in the positive analysis fitting direction relative to DMSO as the negative control and baseline of activity. Using a type of enzyme reporter, loss-of-signal activity can be used to understand changes in enzymatic activity as they relate to gene FYN. To generalize the intended target to other relatable targets, this assay endpoint is annotated to the kinase intended target family, where the subfamily is non-receptor tyrosine […].
Fyn (h) is incubated with 50 mM Tris pH 7.5, 0.1 mM EGTA, 0.1 mM Na3VO4, 250 uM […] (Cdc2 peptide), 10 mM MgAcetate and [gamma-33P]-ATP (specific activity and concentration as required). The reaction is initiated by the addition of the Mg/ATP mix. After incubation for 40 minutes at room temperature, the reaction is stopped by the addition of phosphoric acid to a concentration of 0.5%. […]
For the compound `O=C(/C=C/c1ccc(O)cc1)CC(=O)/C=C/c1ccc(O)cc1`, the AC50 was 992 nM (active).

(Values after PubChem BioAssay AID2284066 (EPA ToxCast).)
